Rows were chosen to be rich in hits. Some 2.8% of all compounds tested hit in one or more screens of this group.
TWEAK-Fn14 inh: inhibitors of TWEAK-Fn14 interaction signaling; TWEAK-stimulated Fn14 reporter cells, luciferase luminescence, 8 h; inhibition, % at 10 µM; hit rate 2% among 360,000; AID 1159606; in the data active means inhibition above about 50%
LGR2 inh: inhibitors of bursicon-induced Drosophila LGR2 receptor cAMP signaling; HEK293 LGR2, CRE-luciferase, bursicon-stimulated, 4 h; inhibition, % at 9.99 µM; hit rate 0.35% among 380,000; AID 720647;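 active means drop in luminescence signal, shown as inhibition above about 50% in the replicate tests, limit read from the data, passing the limit was not always enough; inconclusive means probably only some replicates passing the limit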;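 further: agonist challenge used bursicon conditioned medium at about half maximal strength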
EWS-Fli block: EWS/Fli transcriptional activity inhibition. inhibition, % at 12.6 µM. hit rate 0.67% among 350,000. A673 NR0B1-luciferase reporter, viability-normalised;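 active means mean inhibition of at least 50% after viability correction, with every replicate also passing that limit; inconclusive means mean reaches 50% but only one of two replicates passes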;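 further: firefly luciferase signal divided by Alamar Blue viability fluorescence both relative to DMSO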
PAX8 reporter: inhibitors of PAX8 transcriptional activity in RMG-I cells | hit rate 1.2% among 360,000 | inhibition, % at 12.6 µM | RMG-I TPO-luciferase reporter, SteadyGlo, 24 h | AID 652154;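 active means mean replicate inhibition at least 60% with every replicate also reaching 60%; inconclusive means only one of the two criteria is met; inactive means mean below 60% and not all replicates reaching 60%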;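 further: luciferase light reporting Pax8 driven TPO promoter activity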
TROY signal inh: inhibitors of TROY-dependent NF-kB signaling; AID 1347056; inhibition, % at 10 µM; Q293 LMP1-TROYcd NF-kB luciferase reporter, 4 h; hit rate 0.98% among 360,000;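 active means compounds whose plate-normalised and pattern-corrected inhibition of the luciferase reporter signal at the single screening dose is 50% or more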
A number is an active result; – = inactive; ? = inconclusive; · = no result shown; ! = a repeat was not active.

SMILES	TWEAK-Fn14 inh	LGR2 inh	EWS-Fli block	PAX8 reporter	TROY signal inh
Cc1ccc(NC(=O)CN(C)C(=O)Cn2ncc(Cl)c(Cl)c2=O)cc1	95.7	–	·	92.7	–
C(/C=C/c1ccccn1)=C\c1ccccc1	–	76	–	–	–
O=C(CNc1cccc2ccccc12)N/N=C/c1ccc([N+](=O)[O-])cc1	82	–	–	–	–
CSCCC(NC(=O)C1CCCCC1)c1nc2ccccc2[nH]1 (configuration not stated)	–	–	–	–	–
C[C@@H]1CN([C@@H](C)CO)S(=O)(=O)c2ccc(/C=C/c3ccccc3)cc2O[C@@H]1CN(C)C(=O)NC1CCCCC1	·	–	–	–	·
C[C@H]1CCCCO[C@@H](CN(C)C(=O)NC2CCCCC2)[C@@H](C)CN([C@@H](C)CO)C(=O)c2cc(NC(=O)Nc3ccc(C(F)(F)F)cc3)ccc2O1	·	–	–	87.9	·
O=C(C[C@@H]1CC[C@@H]2[C@H](COC[C@H](O)CN2C(=O)Nc2ccc(F)cc2)O1)NC1CCC1	·	–	·	·	·
COc1ccc(/C=C/C(=O)Nc2ccc(C(C)=O)cc2)cc1S(=O)(=O)N1CCOCC1	–	–	–	–	–
CCN1C(=O)/C(=C\c2nc3ccccc3c(=O)n2-c2ccccc2)c2ccccc21	57.2	–	–	–	–
COc1ccc2c3c([nH]c2c1)[C@H](CO)N(Cc1nccs1)CC31CCN(C(=O)C2CC2)CC1	·	–	–	–	·
CC(C)NC(=O)N(C)C[C@H]1OCCCC[C@H](C)Oc2ccc(NC(=O)c3ccncc3)cc2C(=O)N([C@@H](C)CO)C[C@@H]1C	·	–	–	–	·
C=CCOC(=O)[C@H]1[C@@H]2C(=O)O[C@@H](c3ccccc3)[C@@H](c3ccccc3)N2[C@@H](c2ccc(OCCOC(=O)[C@H]3C[C@H]4C(=O)N[C@@H](CC(C)C)C(=O)N4[C@H]3c3cccc(OCCO)c3)cc2)[C@]12C(=O)Nc1ccccc12	·	·	–	–	·
C[C@H](CO)N1C[C@H](C)[C@@H](CN(C)C(=O)Nc2ccc(F)cc2)Oc2ccc(NC(=O)Nc3ccccc3)cc2CC1=O	·	–	–	·	·
Cc1noc(C)c1S(=O)(=O)Nc1ccc2c(c1)C(=O)N([C@@H](C)CO)C[C@H](C)[C@H](CN(C)Cc1ccc(C(F)(F)F)cc1)OCCCC[C@H](C)O2	·	–	·	–	·
CCN1[C@@H]2c3ccc(-c4ccncc4)c(=O)n3C[C@@H]2[C@@H](CO)[C@@H]1C(=O)NCCc1cn(C)cn1	·	–	–	–	·
O=C(Nc1ccccc1)N1CCCCN2[C@H](C1)[C@@H](c1ccc(C#Cc3ccccc3)cc1)[C@@H]2CO	·	–	–	99	·
CN(C)CC(=O)N[C@@H]1CC[C@H](CC(=O)O)O[C@@H]1CO	·	–	–	·	·
CC1CCCCN1CCCNC(=O)c1ccc2c(c1)NC(=O)CN2C (configuration not stated)	–	–	–	–	–
CC(=O)Nc1ccc(NC(=O)C(C)OC(=O)/C=C/c2cnc3ccccc3n2)cc1 (configuration not stated)	–	–	–	–	–
C[C@@H]1CCCCO[C@@H](CN(C)Cc2ccc3c(c2)OCO3)[C@@H](C)CN([C@@H](C)CO)C(=O)c2cc(NS(=O)(=O)c3ccc(Cl)cc3)ccc2O1	·	–	69.4!	–	·
CCc1cnc(N2[C@@H](C#N)[C@@H](c3ccc(C#CC(C)C)cc3)[C@@H]2CO)s1	·	–	–	113	·
COCC(=O)Nc1ccc2c(c1)OC[C@@H](C)N(Cc1ccccn1)C[C@H](C)[C@H](OC)CN(C)C2=O	·	–	–	–	·
CCOC(=O)N1CCC(N2C(=O)c3ccccc3C2Nc2ccc3c(c2)OCCO3)CC1 (configuration not stated)	85	–	–	–	65
O=C(CNC(c1ccccc1)c1ccccc1)Nc1ccccc1F	–	–	–	–	–
CCn1c2ccccc2c2cc(Nc3cc(C)nc4ncnn34)ccc21	–	–	64	96	–
SMILES	TWEAK-Fn14 inh	LGR2 inh	EWS-Fli block	PAX8 reporter	TROY signal inh
Cc1nc(N2CCN(Cc3ccccc3)CC2)nc2c1CCC2	60	–	–	–	–
CS(=O)(=O)c1nc(-c2ccc(Br)cc2)cc(-c2ccccc2)c1C#N	–	·	·	·	63
O=C1NC(=Nc2ccccc2Cl)S/C1=C\c1cccc([N+](=O)[O-])c1	–	–	–	–	70.1
COc1ccc(NC(=O)N2CCCCN3[C@@H](CO)[C@@H](c4ccc(C#Cc5ccccc5)cc4)[C@@H]3C2)cc1	·	·	–	111	·
COc1nc(-c2ccccc2)cc(-c2ccc3c(c2)OCO3)c1C#N	–	–	59	–	–
COc1ccc(OC)c2sc(N(CCN(C)C)C(=O)/C=C/c3cccs3)nc12	–	–	·	79	–
CCCc1cn(CC[C@@H]2CC[C@@H](NC(=O)C3CCCCC3)[C@H](CO)O2)nn1	·	–	–	–	·
CCOC(=O)N1CCN(Cc2c(F)cccc2F)CC1	71	–	·	·	·
COC(=O)C1=CN(c2ccc3c(c2)OCO3)C(N)=C(C#N)C1c1cccc(F)c1 (configuration not stated)	·	–	56	–	·
Cc1cccc(Nc2nc(-c3c(C)nc4ccccn34)cs2)c1	66	·	·	·	–
CCCNC(=O)Nc1ccc2c(c1)OC[C@H](C)N(C(=O)C1CC1)C[C@@H](C)[C@@H](OC)CN(C)C2=O	·	–	–	–	·
O=C(C[C@@H]1CC[C@H](NS(=O)(=O)c2ccc(F)cc2)[C@@H](CO)O1)NCCN1CCCCC1	·	–	–	–	·
COc1ccc(/C=C2\SC(=S)N(CCC(=O)Nc3cccc(O)c3)C2=O)cc1OC	–	–	–	–	–
CC(=O)N1[C@H](CO)[C@H](c2ccc(-c3ccc(F)cc3)cc2)[C@H]1CNC(=O)C1CC1	·	–	–	–	·
COc1ccc(-c2coc3c(C(=O)NCc4ccc(OC)c(OC)c4)cccc23)c(C)c1	63.2	–	–	–	–
CN(C)C(=O)[C@H]1[C@H](CO)[C@H]2Cn3c(cccc3=O)[C@H]2N1C(=O)C1CCCC1	·	–	–	·	·
C[C@@H]1CN([C@H](C)CO)C(=O)c2cc(NS(=O)(=O)c3cccs3)ccc2O[C@@H](C)CCCCO[C@H]1CN(C)Cc1ccc(Cl)c(Cl)c1	·	–	–	75	·
CCN1C/C(=C/c2cccc([N+](=O)[O-])c2)C(=O)/C(=C/c2cccc([N+](=O)[O-])c2)C1	95.4	83.8	·	–	–
CC(=O)N(C)C[C@H]1Oc2ncc(C#C[C@H](C)O)cc2C(=O)N([C@@H](C)CO)C[C@@H]1C	·	–	–	·	·
COc1ccc(F)cc1-c1cc(C(=O)NCc2cc(C(F)(F)F)cc(C(F)(F)F)c2)[nH]n1	–	–	–	–	–
Cc1ccc(C(=O)NC(C#N)=C(Cl)Cl)cc1	·	106	77	–	·
CCCCCCCc1ccc(-c2ccc(O)cc2)nc1	–	–	–	–	–
COc1cc(/C=C2\CC/C(=C\c3cc(OC)c(O)c(OC)c3)C2=O)cc(OC)c1O	79.5	·	–	87.7	–
Cc1ccc(C2C3=C(CC(C)(C)CC3=O)NC3=C2C(=O)CC(C)(C)C3)o1	83.8	·	·	·	·
Cc1cc(Cl)ccc1OCC(=O)OCC(=O)Nc1ccc(Cl)cn1	–	–	–	–	–
C/C=C/c1ccc([C@H]2[C@@H](CO)N3C(=O)CN(C(=O)c4cnccn4)C[C@@H]23)cc1	·	–	·	·	·
Cc1cccc(-c2nc(=S)c3c(n2Cc2ccco2)CCCC3)c1	50	–	·	·	–
COc1ccc(-c2nc3nc(C)c(Cc4ccccc4)c(=O)n3[nH]2)cc1	–	·	·	·	–
COc1cc(NC(=O)COc2ccc(Cl)cc2)ccc1NC(=O)C(C)C	–	–	–	–	–

High-throughput results: PubChem, several laboratories
